# Compound activity: PubChem BioAssay, National Center for Advancing Translational Sciences (NCATS)
# GLS inh: qHTS for Inhibitors of Glutaminase (GLS) | Glutaminase kidney isoform, mitochondrial (Homo sapiens), O94925 | GLS enzymatic activity, qHTS titration | Potency, µM (highest dose often 45.5 µM), without a hit: at the highest dose activity change, negative = inhibition, hits mostly inhibitors | 0.21% of 410,000 active
#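 Read-out is an Amplex red fluorescence increase coupled through glutamate oxidase and HRP, measured before and after 30 min room-temperature incubation. hKGA is in 45 mM KH2PO4 (pH 8.2) with 0.02% Tween-20; glutamine added as 1mM solution.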
# MBNL1-CUG inh: qHTS Assay for Inhibitors of MBNL1-poly(CUG) RNA binding; Muscleblind-like protein 1 (Homo sapiens), Q9NR56; TR-FRET MBNL1-His/biotin-(CUG)12 binding, 665/545 ratio; Potency, µM (titrated, usually from 57.5 µM), for the others: at the top dose activity change, negative = inhibition, hits mostly inhibitors; 0.036% of 280,000 active; AID 2675, 2010; active = well fitted inhibition curve with a large enough effect in the signal ratio, with a control signal flat, not every such curve was filed as active; inconclusive = small, poorly fitted or top-dose-only effect, or effect the other way, or a change in a side signal; inactive = no such curve, though single readings can be large or run the other way; the % refers to the signal ratio
# Target sequence (Q9NR56 whole entry, looked up): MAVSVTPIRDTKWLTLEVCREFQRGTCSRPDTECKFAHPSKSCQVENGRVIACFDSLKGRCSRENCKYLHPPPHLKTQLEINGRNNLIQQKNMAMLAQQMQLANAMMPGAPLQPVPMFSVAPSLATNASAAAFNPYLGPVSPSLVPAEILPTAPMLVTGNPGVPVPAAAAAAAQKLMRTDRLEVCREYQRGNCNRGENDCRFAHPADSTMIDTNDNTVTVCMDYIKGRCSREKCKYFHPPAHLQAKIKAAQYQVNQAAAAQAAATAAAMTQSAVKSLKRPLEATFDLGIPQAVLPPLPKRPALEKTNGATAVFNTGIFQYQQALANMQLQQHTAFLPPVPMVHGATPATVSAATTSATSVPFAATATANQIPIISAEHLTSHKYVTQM
#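 TR-FRET between His-tagged MBNL1 and biotin-(CUG)12 RNA, detected with Tb anti-His antibody (0.055 ng/ul) and streptavidin-XL665 (5 nM), 60 min at room temperature. Compounds titrated 92 nM to 58 uM; 665/545 nm ratio normalized to buffer and complex controls.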
# Apoferritin bind: qHTS Assay for Identification of Novel General Anesthetics | Ferritin light chain (Equus caballus), P02791 | 0.074% of 350,000 active | apoferritin/1-aminoanthracene competitive binding, fluorescence | Potency, µM (doses to about 77.5 µM), for inactives: at the highest dose activity change, negative = displacement, most hits filed as inhibitors; note: nearly all actives have a fitted effect of over 20% in size
# Target sequence (P02791 2-175 limits assumed): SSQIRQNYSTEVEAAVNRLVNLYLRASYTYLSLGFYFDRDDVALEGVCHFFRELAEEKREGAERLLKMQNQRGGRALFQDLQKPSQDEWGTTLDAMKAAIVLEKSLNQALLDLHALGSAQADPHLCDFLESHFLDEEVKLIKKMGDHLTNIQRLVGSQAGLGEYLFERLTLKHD
#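 Apoferritin-based anesthetic binding model; compound displacement of fluorescent 1-AMA measured as endpoint fluorescence after 10 minutes at room temperature, scaled to free-ligand and complex controls.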
# Chronic BCR inh: qHTS Assay to Find Inhibitors of Chronic Active B-Cell Receptor Signaling | ABC-DLBCL IkBa-CBG/CBR reporter, luminescence ratio, 4 h | Potency, µM (highest dose often 46.1 µM), without a hit: top-dose activity change, negative = inhibition, hits mostly inhibitors | 0.05% of 340,000 active | AID 493014, 2011; active = well fitted inhibition curve with a large enough effect in the signal ratio, with a control signal flat, not every such curve was filed as active; inconclusive = small, poorly fitted or top-dose-only effect, or effect the other way, or a change in a side signal; the % refers to the signal ratio;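 note: plate controls were basal doxycycline-induced cells for no effect and cells given 10 µM MG132 for full effect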
#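 Doxycycline induced both beetle luciferases in TMD8 lymphoma cells; IKK-driven degradation limits the IkappaBalpha-fused green signal, while red luminescence normalises for cell number and nonspecific effects. Compounds tested up to 46 uM, 4 hrs.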
# B2AR arrestin: qHTS assay of beta-arrestin-biased ligands of beta2-adrenergic receptor; Potency, µM (top dose mostly 46.1 µM), for the others: at the highest dose activation, usual class: activators; beta-arrestin recruitment to beta2AR, cell-based reporter; Beta-2 adrenergic receptor (Homo sapiens), P07550; 0.02% of 330,000 active;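 note: 0% = DMSO controls and full agonism = EC100 isoproterenol or metaproterenol; nearly all actives have a fitted effect of over 65% in size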
# * marks the source's active call; other numbers are inactive results; ? = inconclusive; · = not tested or not shown. This is a sample that favours compounds with a hit; in the whole collection about 0.35% have one here. Unless noted, calls come from the whole dose curve; as a rule, active = well fitted curve in the direction sought with a large enough effect; inconclusive = small, poorly fitted or top-dose-only effect, or another doubt; inactive = no such curve, though single readings can be large; an effect the other way counts as inactive or inconclusive. Unless noted, % is set by controls: 0 for no effect and ±100 for the full control effect; potency is the fitted concentration of half-maximal effect.
SMILES,GLS inh,MBNL1-CUG inh,Apoferritin bind,Chronic BCR inh,B2AR arrestin
Cc1ccc(/C=C/C(=O)c2nc3ccccc3[nH]2)cc1,0%,6%,?,13µM*,8%
COc1cccc2c1NC(C(=O)O)C1CC=CC21 (stereo unspecified),2.8µM*,?,-17%,1%,-2%
O=C(O)CCS(=O)(=O)c1cccc2cccnc12,1%,2%,0%,1%,0%
COC(=O)N/N=C/c1ccc(-c2ccc(C)c(Cl)c2)o1,10%,?,-3%,?,0%
CSC1=NC=C(C#N)C2=NC(c3ccc(Cl)cc3)NN12 (stereo unspecified),13µM*,·,·,·,·
O=C(Cn1sc2ccccc2c1=O)Nc1ccccc1,7.1µM*,·,·,·,·
COCCCOc1cc(C[C@@H](C[C@H](N)[C@@H](O)C[C@H](C(=O)NCC(C)(C)C(N)=O)C(C)C)C(C)C)ccc1OC,1%,·,·,·,·
COc1cc(C2CC(=O)c3c([nH]c(C(=O)OCc4ccc(C)cc4)c3C)C2)cc(OC)c1OC (stereo unspecified),1%,·,-16%,·,·
O=C(Cn1nc(-c2ccccc2)ccc1=O)NCc1ccc(F)cc1Cl,5%,·,11µM*,?,·
O=C(N/N=C/c1cccc(O)c1)c1cc(-c2ccccc2)nc2ccccc12,2%,-7%,-1%,0%,0%
O=C(/C=C/c1cccs1)N1CCN(c2ccc(O)cc2)CC1,7.1µM*,?,-20%,?,-1%
O=c1cc(-c2ccc(O)cc2)oc2c1ccc1ccccc12,-7%,·,·,8%,0%
O=C(Nc1ccccc1)Nc1ccc2ncoc2c1,0%,-1%,-4%,?,0%
O=C(Oc1c(CN2CCOCC2)cc(Cl)c2cccnc12)c1cccs1,-9%,?,-11%,?,9%
NC(=O)c1ccc(N2CCN(c3ccccc3O)CC2)c([N+](=O)[O-])c1,11µM*,?,-22%,-1%,0%
Cc1cccc(-c2noc(-c3cc(C(C)C)[nH]n3)n2)c1,7%,·,16µM*,·,·
CC1=C(C(=O)OC(C)C)C(c2ccc(Cl)cc2)n2c(sc(=Cc3ccc(OCC(=O)O)cc3)c2=O)=N1 (stereo unspecified),7.1µM*,·,·,·,·
N[C@@H](C(=O)N[C@@H]1C(=O)N2C(C(=O)O)=C(CSc3cn[nH]n3)CS[C@H]12)c1ccc(O)cc1,6.3µM*,·,·,·,·
COCCNC(=S)N/N=C(\C)c1ccc(Cl)s1,-5%,12%,-13%,?,10µM*
COc1ccc(C2NC(=S)N3C(c4ccc(OC)c(OC)c4)NC(=S)N23)cc1OC (stereo unspecified),1%,·,·,·,·
Oc1ccccc1N1CCN(c2ccc3ccccc3n2)CC1,10µM*,3%,-6%,0%,0%
O=C(Nc1cccc(OCc2cc(=O)n3ccccc3n2)c1)Nc1cccc(C(F)(F)F)c1,-5%,·,-9%,·,·
CC1=NN(Cc2ccccc2)C(=O)C1C(c1ccccc1)C(C#N)C#N (stereo unspecified),6%,21%,-21%,?,0%
C[C@@H]1CC[C@]2(C(=O)O[C@@H]3O[C@H](CO)[C@@H](O)[C@H](O)[C@H]3O)CC[C@]3(C)C(=CCC4[C@@]5(C)C[C@@H](O)[C@H](O)[C@@](C)(C(=O)O[C@@H]6[C@H](O)C[C@@]7(C)C(CC[C@]8(C)C7CC=C7[C@H]9[C@](C(=O)O[C@@H]%10O[C@H](CO)[C@@H](O)[C@H](O)[C@H]%10O)(CC[C@@H](C)[C@@]9(C)O)CC[C@]78C)[C@@]6(CO)C(=O)O)C5CC[C@]43C)[C@@H]2[C@]1(C)O (stereo partly specified),7.1µM*,·,·,-1%,6%
Cc1ccc(NC(=O)c2c(C)oc3ccc(O)c(CN4CCCCCC4)c23)cc1,1%,·,-18%,·,·
SMILES,GLS inh,MBNL1-CUG inh,Apoferritin bind,Chronic BCR inh,B2AR arrestin
CCc1ccc(NC(=O)CC2C(=O)N(c3cccc(OC)c3)C(=O)N2Cc2ccc(F)cc2)cc1 (stereo unspecified),5%,·,-6%,·,·
COc1cc(/C=C2\N=C3CCCCCN3C2=O)ccc1O,-1%,?,-18%,?,-2%
CC1CC(C(F)(F)C(F)(F)F)n2nc(C(=O)O)cc2N1 (stereo unspecified),16µM*,?,-7%,1%,-1%
O=c1c2ccc(F)cc2sn1-c1ccccc1,7.1µM*,·,·,·,·
CCOC(=O)C(C)N1C(=O)S/C(=C\c2ccc(-c3ccccc3C(=O)O)o2)C1=O (stereo unspecified),13µM*,34%,45%,0%,-1%
O=C(NCc1cccc(F)c1)c1ccccc1NC(=O)c1nsc2ccccc12,3%,·,-18%,·,·
CC(=O)N1N=C(c2ccco2)CC1c1cc2cc(C)ccc2nc1Cl (stereo unspecified),5.6µM*,-11%,-5%,5%,0%
C/C=C/C=C/C(=O)[C@@H]1[C@@H]([C@]2(C)OC(=O)C(C)=C2O)[C@H]2/C(=C(O)/C=C/C=C/C)C(=O)[C@]1(C)C(=O)C2(C)O (stereo partly specified),10µM*,2%,-3%,-1%,0%
O=C(CSc1nnc(-c2ccccc2Br)n1-c1ccccc1)c1ccc(F)cc1,6%,·,-23%,·,·
O=C(NCC(c1ccccc1)c1ccccc1)c1nn(-c2ccccc2F)nc1CO,-1%,·,38%,·,·
Cc1cn2c(=O)c(S(=O)(=O)NCCc3ccccc3)c(C)nc2s1,-12%,·,-16%,·,·
CCCCCCC(O)C/C=C\CCCCCCCC(=O)O (stereo unspecified),3%,·,·,·,·
COc1ccccc1NC(=O)c1ccccc1Nc1ccccc1,-17%,1%,36%,0%,0%
O=C(ONC1=NCCCCC1)c1cccc([N+](=O)[O-])c1,22µM*,?,-10%,-7%,-1%
CCn1nnc(NC(=S)NC(=O)c2ccc(-c3cccc(Cl)c3)o2)n1,-15%,26%,?,?,18µM*
Cc1nc(C)c(/C(O)=C\c2nc3ccc([N+](=O)[O-])cc3oc2=O)o1,11µM*,?,-8%,6%,-1%
COc1cccc(C2=Nc3cccc4cccc(c34)N2)c1,11µM*,?,-12%,?,2%
